Results on 25 compounds are retold here after PubChem BioAssay (EPA / NIEHS).

Assay [1] has as its target Transcription factor E2F1 (Homo sapiens) (UniProt Q01094). In words: ATG_E2F_CIS: Attagene CIS-FACTORIAL HepG2 Assay for human E2F Transcription Factor 1 (AID 2282935). Conditions: HepG2 Attagene cis-reporter, E2F reporter RNA transcripts; actives raise or lower the signal. The essentials: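 In this cis-factorial format, endogenous factor activity drives transfected reporters in HepG2; transcripts collected at 24 h are quantified by fluorescence after RT-PCR and capillary separation.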

Assay [2] is described as follows: ATG_E_Box_CIS: Attagene CIS-FACTORIAL HepG2 Assay for human Enhancer Box (E-box) (AID 2282936). Conditions: HepG2 E-box cis-reporter transcription, actives raise or lower the signal. The essentials:
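Measured 24 h post-dosing in HepG2 cells transfected with multiple cis-regulated reporter units, signal being reporter mRNA induction detected by fluorescent RT-PCR with capillary electrophoresis; gain or loss fitted against DMSO.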

Assay [3] can be described thus: ATG_M_61_CIS: Attagene CIS-FACTORIAL HepG2 Assay for M61 Transcription Factor (Internal Marker) (AID 2282937). Conditions: HepG2 Attagene CIS-FACTORIAL M61 internal marker reporter; actives raise or lower the signal. The essentials: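 Cells were transfected with reporter units under cis-regulatory promoters, treated with chemicals for 24 h, then lysed for RNA. Reporter transcripts were quantified by RT-PCR and capillary electrophoresis, and activity was fitted bidirectionally against DMSO.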

The nature of assay [4]: ATG_EGR_CIS: Attagene CIS-FACTORIAL HepG2 Assay for human Early Growth Response 1 (EGR1) (AID 2282938). Conditions: HepG2 Attagene CIS-FACTORIAL EGR reporter mRNA; actives raise or lower the signal. An outline of the steps: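 Endogenous TF activity in HepG2 liver cells was gauged through cis-promoter reporter constructs transiently transfected. After 24 h dosing, reporter mRNA was quantified by RT-PCR and capillary electrophoresis, and curves fitted in both directions versus DMSO.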

Assay [5] can be described thus: ATG_M_19_CIS: Attagene CIS-FACTORIAL HepG2 Assay for M19 Transcription Factor (Internal Marker) (AID 2282939). Conditions: HepG2 Attagene CIS-FACTORIAL M19 internal marker reporter; actives raise or lower the signal. An outline of the steps:
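HepG2, MRTU transient transfection, 24 h dosing. Total RNA → RT-PCR → 6-FAM primer extension → HpaI digest → CE fluorescence. Bidirectional curve fit, DMSO negative control.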

The nature of assay [6]: ATG_ERE_CIS: Attagene CIS-FACTORIAL HepG2 Assay for Estrogen Response Element (ERE) (AID 2282940). Conditions: HepG2 ERE cis-reporter, Attagene RNA transcript; actives raise or lower the signal. The essentials: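 After a 24 h chemical treatment, RNA from reporter-transfected HepG2 cells is reverse-transcribed, PCR-amplified and fluorescently labelled. Fragments separated by capillary electrophoresis give reporter signal; DMSO serves as negative control.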

Assay [7] can be described thus: ATG_Ets_CIS: Attagene CIS-FACTORIAL HepG2 Assay for human Erythroblast Transformation Specific (ETS) (AID 2282941). Conditions: HepG2 ETS cis-reporter transcription, actives raise or lower the signal. An outline of the steps:
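Bidirectional fit versus DMSO of reporter mRNA signal, detected by RT-PCR and capillary electrophoresis in HepG2 cells transiently transfected with cis-element reporters and dosed 24 h.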

The target in assay [8] is Hepatocyte nuclear factor 3-beta (Homo sapiens) (UniProt Q9Y261). Briefly: ATG_FoxA2_CIS: Attagene CIS-FACTORIAL HepG2 Assay for human Forkhead box A2 (FOXA2) (AID 2282942). Conditions: HepG2 cis-reporter transcription factor activity, 24 h; actives raise or lower the signal. The essentials:
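Endogenous transcription factor activity was read in HepG2 cells carrying transiently transfected cis-promoter reporter units. After 24 h dosing, reporter mRNA was quantified by RT-PCR and capillary electrophoresis, and values fitted bidirectionally versus DMSO.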

Assay [9] can be described thus: ATG_FoxO_CIS: Attagene CIS-FACTORIAL HepG2 Assay for human Forkhead box O (FoxO) (AID 2282943). Conditions: HepG2 Attagene cis-reporter, FoxO element, mRNA; actives raise or lower the signal. An outline of the steps:
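Values reflect reporter mRNA induction or loss in HepG2 cells 24 h post-dosing, fitted bidirectionally with DMSO as negative control and baseline. Detection used RT-PCR and fluorescence capillary electrophoresis.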

Assay [10] in a line: ATG_GATA_CIS: Attagene CIS-FACTORIAL HepG2 Assay for human GATA Binding Protein (AID 2282944). Conditions: HepG2 GATA cis-element reporter, Attagene multiplex mRNA; actives raise or lower the signal. The essentials:
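Cells: HepG2, transiently transfected with cis-regulated reporter transcription units. Exposure: 24 h. Detection: RT-PCR plus capillary electrophoresis of FAM-labeled fragments. Analysis: bidirectional, DMSO as baseline.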

The structures appear in SMILES notation. Where “and” joins values, the source holds several entries; their conditions need not be identical. Equal values may be shown once. Calls of active or inactive are those of the source. The calls were made as follows: active = hit-call score of the fitted dose curve at least 0.9, where 1 is the maximum; inactive = score below 0.9.

Hepatocyte nuclear factor 3-beta (Homo sapiens), sequence (Q9Y261 whole entry, looked up): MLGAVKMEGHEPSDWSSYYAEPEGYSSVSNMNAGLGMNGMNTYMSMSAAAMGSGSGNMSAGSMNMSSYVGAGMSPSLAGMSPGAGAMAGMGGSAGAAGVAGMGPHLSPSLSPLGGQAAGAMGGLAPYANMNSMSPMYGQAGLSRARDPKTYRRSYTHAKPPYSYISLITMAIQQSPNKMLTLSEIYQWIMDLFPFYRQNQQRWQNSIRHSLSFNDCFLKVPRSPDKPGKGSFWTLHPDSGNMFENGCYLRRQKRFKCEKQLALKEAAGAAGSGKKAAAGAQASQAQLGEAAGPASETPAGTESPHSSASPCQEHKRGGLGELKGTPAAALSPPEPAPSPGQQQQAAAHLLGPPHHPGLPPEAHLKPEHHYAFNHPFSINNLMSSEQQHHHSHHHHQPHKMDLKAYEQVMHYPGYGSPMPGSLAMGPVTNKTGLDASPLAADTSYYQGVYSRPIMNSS
Transcription factor E2F1 (Homo sapiens), sequence (Q01094 whole entry, looked up): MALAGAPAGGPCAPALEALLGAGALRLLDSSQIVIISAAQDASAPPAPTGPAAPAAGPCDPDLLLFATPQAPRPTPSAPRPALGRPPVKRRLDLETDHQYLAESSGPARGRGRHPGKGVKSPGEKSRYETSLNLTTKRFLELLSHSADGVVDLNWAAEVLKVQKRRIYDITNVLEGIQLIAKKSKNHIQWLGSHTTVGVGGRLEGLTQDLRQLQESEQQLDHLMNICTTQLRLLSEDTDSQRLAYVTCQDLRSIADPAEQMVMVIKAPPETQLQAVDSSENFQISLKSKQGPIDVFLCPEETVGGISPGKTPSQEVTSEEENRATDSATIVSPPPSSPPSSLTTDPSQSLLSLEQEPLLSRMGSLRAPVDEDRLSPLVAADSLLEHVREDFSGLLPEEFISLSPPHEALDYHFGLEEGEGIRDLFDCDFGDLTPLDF

Turning to `FC(F)(F)C(F)(F)C(F)(F)C(F)(F)C(F)(F)C(F)(F)C(F)(F)Br`, the outcome in assay [1], in assay [2], in assay [3], in assay [4], in assay [5] and in [6] was inactive. In addition, the result in [7], in [8], in assay [9] and in assay [10] was inactive.
Turning to `CC(C)OC(=O)c1ccccc1C(=O)OC(C)C`, the result in assay [1], in [2], in assay [3], in assay [4], in [5] and in assay [7] was inactive. The compound was classed as inactive in [8], in [9] and in assay [10]. In addition, the AC50 in [6] is 27.7 µM (active).
As for `COC(OC(C)=O)c1ccccc1` (configuration not stated), the compound was classed as inactive in [1], in assay [2], in assay [3], in assay [4], in assay [5] and in assay [6]. The compound was called inactive in assay [7], in assay [9] and in assay [10].
With `CC/C=C\CCOC(=O)c1ccccc1`, the result in [1], in assay [2], in assay [3], in assay [4], in assay [5] and in assay [6] was inactive. Besides, the result in assay [7], in [9] and in assay [10] was inactive.
Turning to `C=C(C)C(=O)OCCC(F)(F)C(F)(F)C(F)(F)C(F)(F)C(F)(C(F)(F)F)C(F)(F)F`, the outcome in assay [1], in assay [2], in assay [3], in assay [4], in assay [5] and in [7] was inactive. Moreover, the result in assay [9] and in assay [10] was inactive. The AC50 in assay [6] was 13.8 µM (active).
For `Cc1ccc(S(=O)(=O)NCl)cc1`, the compound was called inactive in assay [1], in assay [2], in [3], in assay [4], in [5] and in [6]. Moreover, the compound was classed as inactive in [7], in assay [9] and in assay [10].
As for `C=CC(F)(F)C(F)(F)C(F)(F)C(F)(F)C(F)(F)C(F)(F)C(F)(F)C(F)(F)F`, the result in [1], in [2], in assay [3], in [4], in [5] and in assay [6] was inactive. For the same compound, the call in [7], in [9] and in assay [10] was inactive.
Turning to `Cc1cc(C)cc(O)c1`, the outcome in assay [1], in assay [2], in assay [3], in assay [4], in assay [5] and in assay [6] was inactive. For the same compound, the compound was called inactive in assay [7], in assay [9] and in [10].
Turning to `OCC(F)(F)C(F)(F)C(F)(F)F`, the outcome in [1], in [2], in assay [3], in assay [4], in assay [5] and in assay [6] was inactive. Further, the outcome in assay [7], in assay [9] and in assay [10] was inactive.
For `CCc1ccc(C(c2ccc(CC)cc2)C(Cl)Cl)cc1`, the call in assay [1], in assay [2], in [3], in assay [4], in [5] and in assay [7] was inactive. Further, the compound was classed as inactive in assay [9] and in assay [10]. Besides, in [6], the AC50 is 40.1 µM (active).
For `O=C(O)C(F)(F)C(F)(F)C(F)F`, the result in assay [1], in assay [2], in [3], in assay [4], in [5] and in assay [6] was inactive. Also, the compound was classed as inactive in assay [7], in assay [9] and in assay [10].
`O=C(O)C(F)(F)C(F)(F)C(F)(F)C(F)(F)C(F)(F)C(F)(F)C(F)(F)C(F)(F)Cl`: the call in assay [1], in assay [2], in [3], in assay [5], in assay [7] and in assay [9] was inactive. Also, the call in assay [10] was inactive. For the same compound, the AC50 in assay [4] was 50 µM (active) and 64.8 µM (active); in assay [6], 15.4 µM (active) and 21.7 µM (active).
On to `CCCCCCCOC(=O)c1ccccc1C(=O)OCCCCCCC`, for which the compound was classed as inactive in assay [1], in assay [2], in assay [3], in assay [4], in assay [5] and in [6]. Also, the result in [7], in assay [9] and in [10] was inactive.
For `Cc1cccc(N(C)C)c1`, the compound was called inactive in assay [1], in [2], in assay [3], in assay [4], in assay [5] and in [6]. In addition, the call in [7], in assay [9] and in assay [10] was inactive.
Consider `CC(CCl)OP(=O)(OC(C)CCl)OC(C)CCl` (configuration not stated), for which the compound was classed as inactive in [1], in assay [2], in assay [3], in assay [4], in [5] and in [6]. Moreover, the compound was called inactive in assay [7], in assay [9] and in [10].
As to `FC(F)(F)C(F)(F)C(F)(F)C(F)(F)C(F)(F)C(F)(F)C(F)(F)I`, the call in assay [1], in assay [2], in assay [3], in assay [4], in [5] and in [7] was inactive. In addition, the compound was called inactive in assay [9] and in assay [10]. Moreover, in assay [6], the concentration at half-maximal activity (AC50) was 5.59 µM (active).
Regarding `CS(C)(=O)=O`, the compound was classed as inactive in assay [1], in [2], in [3], in [4], in assay [5] and in assay [6]. Also, the call in assay [7], in [9] and in assay [10] was inactive.
Regarding `c1ccc(B(c2ccccc2)c2ccccc2)cc1`, the compound was called inactive in assay [1], in [3], in assay [4], in assay [5], in assay [7] and in assay [9]. The compound was called inactive in assay [10]. The AC50 was 160 µM (active) in [2] and 9.96 µM (active) in [6].
On to `C=C(C)C(=O)OCC(F)(F)C(F)(F)C(F)(F)C(F)(F)C(F)(F)C(F)(F)C(F)(F)F`, for which the compound was classed as inactive in [1], in assay [2], in assay [3], in assay [4], in assay [5] and in [7]. The compound was called inactive in assay [9] and in [10]. Moreover, in [6], the AC50 was 16.2 µM (active).
On to `Cc1ccc(S(=O)(=O)OCC(F)(F)C(F)(F)C(F)(F)C(F)(F)C(F)(F)C(F)F)cc1`, for which the compound was classed as inactive in assay [1], in assay [2], in assay [3], in assay [4], in [5] and in assay [6]. The call in assay [7], in assay [9] and in [10] was inactive.
Take `O=C(O)C(F)(OC(F)(F)C(F)(OC(F)(F)C(F)(F)C(F)(F)F)C(F)(F)F)C(F)(F)F` (configuration not stated): the outcome in assay [1], in assay [2], in assay [3], in [4], in assay [5] and in assay [6] was inactive. The compound was classed as inactive in assay [7], in assay [9] and in [10].
With `C#C[C@]1(O)CC[C@H]2[C@@H]3CCc4cc(OC)ccc4[C@H]3CC[C@@]21C`, the compound was called inactive in [1], in assay [2], in [3], in assay [4], in assay [5] and in assay [7]. The compound was classed as inactive in assay [9] and in assay [10]. Moreover, the AC50 in assay [6] was 0.00935 µM (active).
For `NC(=O)C(F)(F)C(F)(F)C(F)(F)C(F)(F)F`, the call in [1], in [2], in assay [3], in assay [4], in [5] and in [6] was inactive. Besides, the result in assay [7], in assay [9] and in assay [10] was inactive.
`OCC(F)(F)C(F)(F)C(F)(F)C(F)(F)C(F)(F)C(F)(F)F`: the AC50 is 234 µM (active) in assay [1], 150 µM (active) in [2], 248 µM (active) in assay [4] and 236 µM (active) in assay [7]. Further, the outcome in assay [3], in assay [5], in assay [6], in assay [9] and in assay [10] was inactive.
Consider `CCCCOCCOCCOC(=O)CCCCC(=O)OCCOCCOCCCC`, for which the call in assay [1], in assay [2], in [3], in [4], in assay [5] and in assay [6] was inactive. Besides, the outcome in assay [7], in assay [9] and in assay [10] was inactive.

By AC50 is commonly meant the concentration giving half of the maximal activity seen.
